Screening results (PubChem)
The list is not random: actives were taken first. Their share in the collection is about 1.1%.
RXFP1 antagonist: RXFP1 (human) relaxin receptor antagonism | Q9HBX9 | HEK293-RXFP1, relaxin-stimulated cAMP HTRF, 30 min; stronger effect = lower value | activity change, negative = inhibition, % at 57.5 µM | 350,000 tested, 0.59% active | AID 1259400;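 active = activity change of -60% or lower, but not beyond a set lower limit; inconclusive = change between -60% and -40%, or beyond the set limit; inactive = change above -40%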
Target sequence (Q9HBX9 whole entry, looked up): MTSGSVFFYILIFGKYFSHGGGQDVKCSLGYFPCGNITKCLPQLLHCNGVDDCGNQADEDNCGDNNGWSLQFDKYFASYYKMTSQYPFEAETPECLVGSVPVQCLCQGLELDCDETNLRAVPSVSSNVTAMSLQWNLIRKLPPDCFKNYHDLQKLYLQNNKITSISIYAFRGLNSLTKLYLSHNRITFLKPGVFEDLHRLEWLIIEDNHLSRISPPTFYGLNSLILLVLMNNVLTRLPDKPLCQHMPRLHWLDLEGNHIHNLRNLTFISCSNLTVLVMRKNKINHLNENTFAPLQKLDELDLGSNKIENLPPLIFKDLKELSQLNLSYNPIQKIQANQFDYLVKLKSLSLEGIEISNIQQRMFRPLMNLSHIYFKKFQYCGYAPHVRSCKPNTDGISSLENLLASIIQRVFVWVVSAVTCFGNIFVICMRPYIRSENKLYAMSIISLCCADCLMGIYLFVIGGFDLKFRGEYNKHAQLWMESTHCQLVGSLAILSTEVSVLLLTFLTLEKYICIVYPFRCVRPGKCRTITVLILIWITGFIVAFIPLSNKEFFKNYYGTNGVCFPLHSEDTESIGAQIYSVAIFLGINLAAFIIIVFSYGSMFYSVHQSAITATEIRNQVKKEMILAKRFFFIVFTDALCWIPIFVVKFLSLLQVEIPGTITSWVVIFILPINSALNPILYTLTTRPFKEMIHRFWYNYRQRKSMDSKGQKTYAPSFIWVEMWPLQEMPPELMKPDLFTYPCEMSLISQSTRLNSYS
gsp agonist: gsp mutant agonism | Potency, µM (top dose mostly 76.9 µM), hits mostly activators | AID 624287 | 340,000 tested, 0.13% active | gsp mutant cells, cAMP HTRF, 30 min; active = well fitted activation curve with a large enough effect; inconclusive = small, poorly fitted or top-dose-only effect, or another doubt; inactive = no such curve, though single readings can be large or run the other way; cell line not stated here;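 note: phosphodiesterase inhibitor Ro 20-1724 added with compounds to block cAMP breakdown; nearly all actives have a fitted effect of over 60% in size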
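Cells in DMEM/10% FBS with G418 were pretreated with compounds in DMSO plus […] (300 uM stock) for 30 min at 37C. cAMP was measured by HTRF (cAMP-d2 plus anti-cAMP antibody-K) after 30 min at room temperature.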
S-ASM inh: human S-ASM enzyme inhibition. Potency, µM (highest dose often 57.5 µM), most hits filed as inhibitors. P17405. placental ASM, HMU-PC fluorogenic substrate, 60 min. 340,000 tested, 0.006% active
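qHTS format. ASM enzyme prepared from human placenta hydrolyses the fluorogenic substrate HMU-PC0 (9 uM final) over 60 min at 37 °C after a 10 min compound preincubation.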
a7 integrin act: activates integrin-mediated alleviation for muscular dystrophy; 350,000 tested, 0.064% active; alpha7betagal myoblasts, beta-gal FDG fluorescence, 48 h; Potency, µM (highest dose often 38.3 µM), usual class: activators; note: nearly all actives have a fitted effect of over 60% in size
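Alpha7betagal+/- myoblasts (passage 13) were plated 16-24 hr, then exposed to compounds (1:260 dilution of DMSO stock) for 48 hours at 37C. After MPER lysis, β-galactosidase reporter activity was read as FDG fluorescence (ex 480/em 540) after 30 minutes.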
gsp antagonist: gsp mutant antagonism; gsp-mutant cells, cAMP HTRF, 30 min; Potency, µM (doses to about 76.9 µM), usual class: inhibitors; 340,000 tested, 0.4% active; calls by dose curve; cell line not stated here;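 note: intracellular cAMP measured with PDE inhibitor Ro 20-1724 present during compound exposure; nearly all actives have a fitted effect of over 65% in size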
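Cells in G418 medium, seeded 16-24 h, 37C; buffer exchange to DPBS + 1 mM CaCl2, 0.5 mM MgCl2, 0.05% BSA; cpds in DMSO + […] (300 uM stock), 30 min 37C; HTRF cAMP detection.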
RXFP1 ag: agonists of human relaxin receptor RXFP1; Q9HBX9; HEK293T-RXFP1 cAMP TR-FRET, 30 min; response scale: percent of porcine relaxin response, buffer zero; Potency, µM (highest dose often 57.5 µM), actives largely listed as activators; 370,000 tested, 0.3% active; AID 2676; note: nearly all actives have a fitted effect of over 60% in size
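cAMP rise read by TR-FRET after 30 min, 37C compound exposure (up to 58 uM) in RXFP1-transfected HEK293 cells with Ro 20174 present. EC50 from Hill-equation fits, with 29 nM porcine relaxin as 100% and buffer as basal.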
Numbers stand for hits; [ ] = remark or other dose. Unless noted, calls come from the whole dose curve; as a rule, active = well fitted curve in the direction sought with a large enough effect; inconclusive = small, poorly fitted or top-dose-only effect, or another doubt; inactive = no such curve, though single readings can be large; an effect the other way counts as inactive or inconclusive.

COC(=O)c1c(NC(=S)Nc2ccccc2Cl)sc(C)c1C was read as RXFP1 antagonist -107.2, gsp agonist inconclusive, S-ASM inh inactive, a7 integrin act inactive, gsp antagonist inactive and RXFP1 ag inactive.
`CCOC(=O)C1(C)NC(c2ccccc2F)C2C(=O)N(CC)C(=O)C21` (centres undefined) gave RXFP1 antagonist inactive, gsp agonist inactive[15.4 µM], S-ASM inh inactive, a7 integrin act inactive, gsp antagonist inactive and RXFP1 ag inactive.
For Cc1cc(N2CCCC2=O)cc(C)c1S(=O)(=O)NCCOc1ccc(C(C)(C)C)cc1 the results were RXFP1 antagonist inactive, gsp agonist inactive, S-ASM inh inactive, a7 integrin act inactive, gsp antagonist 25µM and RXFP1 ag inactive.
For COc1ccc(NC(=O)N2CCc3c([nH]c4ccc(OC)cc34)C2c2ccc(OC)cc2)cc1 (centres undefined) the results were RXFP1 antagonist inactive and RXFP1 ag inactive.
`O=C(NCC(=O)N1CC=C(c2ccccc2)CC1)c1ccccc1Br` gave RXFP1 antagonist inactive, gsp agonist inactive[15.4 µM], S-ASM inh inactive, a7 integrin act inactive, gsp antagonist inactive and RXFP1 ag inactive.
COc1cccc(CNC(=O)c2oc3c(c2C)-c2nn(Cc4cccc(Cl)c4)cc2CC3)c1OC was read as RXFP1 antagonist inconclusive and RXFP1 ag inactive.
For Cc1nc(Oc2ccc(F)cc2Cl)c2oc3ccccc3c2n1 the results were RXFP1 antagonist inactive and RXFP1 ag inactive.
Screening O=C(O)C(Cc1ccc(O)cc1)N1C(=O)c2c(Cl)c(Cl)c(Cl)c(Cl)c2C1=O (centres undefined) returned RXFP1 antagonist -62, gsp agonist inactive[15.4 µM], S-ASM inh inactive, a7 integrin act inactive and gsp antagonist inactive.
Screening COc1ccccc1NC(=O)c1oc2ccccc2c1NC(=O)c1cccc(OC)c1OC returned RXFP1 antagonist inactive and RXFP1 ag inactive.
Screening Cc1ccc(C(=O)OCc2nc3ccsc3c(=O)[nH]2)o1 returned RXFP1 antagonist inactive, gsp agonist inactive[15.4 µM], S-ASM inh inactive, a7 integrin act inactive, gsp antagonist inactive and RXFP1 ag inactive.
CN(C)c1ccc(-c2nc3cc(N)ccc3o2)cc1 was read as RXFP1 antagonist inactive, gsp agonist 20µM, S-ASM inh inactive, a7 integrin act inactive, gsp antagonist inactive and RXFP1 ag 28µM.
Screening Cc1sc(N(C(=O)CCc2ccccc2)c2ccc(C(=O)O)cc2)nc1-c1ccccc1 returned RXFP1 antagonist inactive, gsp agonist inactive, S-ASM inh inactive, a7 integrin act inactive, gsp antagonist inactive and RXFP1 ag inactive.
`COC[C@@H](c1ccc(C(F)(F)F)cc1)N1CCN(C2(C)CCN(C(=O)c3c(C)ncnc3C)CC2)C[C@H]1C` gave RXFP1 antagonist inactive.
For Cc1cccc(N(C)C(=S)Oc2ccc3c(c2)CCC3)c1 the results were RXFP1 antagonist -63.
For COC(=O)C1SCC2C(=O)N(Cc3ccc(F)cc3)CC(=O)N21 (centres undefined) the results were RXFP1 antagonist inactive, gsp agonist inactive, S-ASM inh inactive, a7 integrin act 8.9µM, gsp antagonist inactive and RXFP1 ag inactive.
O=C(O)CCCC[P+](c1ccccc1)(c1ccccc1)c1ccccc1 was read as RXFP1 antagonist inactive.
For Cc1cc(C)c(S(=O)(=O)c2cccc(Br)c2C)c(Cl)n1 the results were RXFP1 antagonist inactive, gsp agonist inactive, S-ASM inh inactive, a7 integrin act inactive, gsp antagonist inactive and RXFP1 ag inactive.
For O=C(O)c1cccc(-n2cccc2C=C2C(=O)c3ccccc3C2=O)c1 the results were RXFP1 antagonist inactive, gsp agonist inactive[15.4 µM], S-ASM inh inactive, a7 integrin act inactive, gsp antagonist 35µM and RXFP1 ag inactive.
For OCc1ccccc1SSc1ccccc1CO the results were RXFP1 antagonist -65, gsp agonist inactive[15.4 µM], S-ASM inh inactive, a7 integrin act inactive and gsp antagonist inconclusive.
`CCCCS(=O)(=O)c1oc(-c2ccc(F)cc2)nc1S(=O)(=O)c1ccccc1` gave RXFP1 antagonist -81 and RXFP1 ag inactive.
For CC1=CC(=O)C=C(C)C1=NOS(=O)(=O)c1ccccc1 the results were RXFP1 antagonist -84, gsp agonist inactive, S-ASM inh inactive, a7 integrin act inactive, gsp antagonist inconclusive and RXFP1 ag inactive.
CCC(C)n1nccc1NC(=O)C(C)OC(=O)c1cc2ccccc2[nH]1 (centres undefined) was read as RXFP1 antagonist inactive, gsp agonist inactive, S-ASM inh inactive, a7 integrin act inactive, gsp antagonist inactive and RXFP1 ag inactive.
Screening COC(=O)c1ccc2c(=O)n(CCCN3CCOCC3)c(=S)[nH]c2c1 returned RXFP1 antagonist inactive, gsp agonist inactive, S-ASM inh inactive, a7 integrin act inactive, gsp antagonist inactive and RXFP1 ag inactive.
O=c1[nH]ncc2c3ccccc3n(Cc3cccc(Cl)c3)c12 was read as RXFP1 antagonist inactive, gsp agonist inactive[15.4 µM], S-ASM inh 32µM, a7 integrin act inactive, gsp antagonist inactive and RXFP1 ag inactive.
For O=C(c1cccs1)N1CCN(c2nnc(-c3ccccc3)c3ccccc23)CC1 the results were RXFP1 antagonist inactive, gsp agonist inactive[15.4 µM], S-ASM inh inactive, a7 integrin act inactive, gsp antagonist inactive and RXFP1 ag inactive.
O=C(Nc1nnc(C2=COCCO2)o1)c1ccc(Cc2ccccc2)cc1 was read as RXFP1 antagonist -65, gsp agonist inactive[15.4 µM], S-ASM inh inactive, a7 integrin act inactive, gsp antagonist inactive and RXFP1 ag inactive.
`O=C(OCC(=O)N1CCCC1)c1ccc(S(=O)(=O)Nc2ccccc2)cc1` gave RXFP1 antagonist inactive, gsp agonist inactive, S-ASM inh inactive, a7 integrin act inactive, gsp antagonist 11µM and RXFP1 ag inactive.
Cn1ccc2cc(S(=O)(=O)N3CCCC(C(=O)NCc4ccccc4)C3)ccc21 (centres undefined) was read as RXFP1 antagonist inactive and RXFP1 ag inactive.
`CC(C)/C(C=O)=C(/NC1CCCCC1)c1ccccc1` gave RXFP1 antagonist -63, gsp agonist inactive[15.4 µM], S-ASM inh inactive, a7 integrin act inactive and gsp antagonist inactive.
COc1ccc(S(=O)(=O)NCCSCc2cccs2)cc1 was read as RXFP1 antagonist inactive, gsp agonist inactive, S-ASM inh inactive, a7 integrin act inactive, gsp antagonist 32µM and RXFP1 ag inactive.
CN(C)CCC(=O)N1C/C(=C/c2ccccc2)C(=O)/C(=C\c2ccccc2)C1 was read as RXFP1 antagonist -114, gsp agonist inactive, S-ASM inh inactive, a7 integrin act inactive and gsp antagonist inactive.
